Rows were chosen to be rich in hits. Some 5% of all compounds tested hit in one or more screens of this group.
AI-2 QS modul: Vibrio harveyi AI-2 quorum sensing modulators, primary screen, JMH597 strain, luminescence/OD600 ratio; AID 2094, 2009; activity change, % at 7.5 µM; Vibrio harveyi JMH597 AI-2 luminescence/OD600 ratio, 9 h; stronger effect = lower value; strain lacks LuxN and CqsS sensors; 0 = neutral-control median; 300,000 compounds, 0.4% hits; in the data active = activity change below about -75%, passing the limit was not always enough;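 also: luminescence divided by OD600 gain over 9 h not by final OD600 alone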
CHT block: inhibitors of human choline transporter CHT; High affinity choline transporter 1 (Homo sapiens), Q9GZV3; CHT-expressing cells, membrane potential dye, choline response; stronger effect = lower value; B-score at 10 µM; 310,000 compounds, 0.86% hits;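 active = B-score over 3 SD under the library average, and starting fluorescence ratio not unusually high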;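 also: choline stimulus applied at its EC90 after an EC20 pre-addition; B-score computed on integrated fluorescence ratio after choline addition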
CHT PAM: CHT positive allosteric modulators, primary screen, cell-based, membrane potential dye, choline EC20; High affinity choline transporter 1 (Homo sapiens), Q9GZV3; CHT-expressing cells; stronger effect = higher value; LV-AA mutant CHT in HEK293 cells; B-score at 10 µM; 310,000 compounds, 0.49% hits;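 active = initial fluorescence not abnormally high and integrated response B-score, plate-corrected, over 3 SD above library mean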
ALR inh: inhibitors of human ALR sulfhydryl oxidase, primary screen, biochemical, H2O2 detection, HRP-luminol luminescence, single point | FAD-linked sulfhydryl oxidase ALR (Homo sapiens), P55789 | purified ALR, DTT oxidation | inhibition, % (concentration not given with the values) | 290,000 compounds, 3.8% hits;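 active = mean replicate inhibition above about 79%, with every replicate also reaching it, limit read from the data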
Target sequence (P55789 whole entry, looked up): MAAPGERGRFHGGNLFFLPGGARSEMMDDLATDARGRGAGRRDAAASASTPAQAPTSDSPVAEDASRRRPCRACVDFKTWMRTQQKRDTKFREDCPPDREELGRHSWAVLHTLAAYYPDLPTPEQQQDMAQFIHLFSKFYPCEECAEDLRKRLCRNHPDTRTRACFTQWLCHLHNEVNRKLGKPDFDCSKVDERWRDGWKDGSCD
PREPL inh: PREPL enzyme inhibitors, primary screen, biochemical, fluorescence polarization; Prolyl endopeptidase-like (Homo sapiens), Q4J6C6; recombinant PREPL, fluorescence polarization activity-based probe; inhibition, % at 5.96 µM; 320,000 compounds, 0.68% hits; in the data active = inhibition above about 43%
Each line names hits and unclear results; the compound was inactive in the other large screens.

Oc1ccc(CN2CCN(Cc3ccccc3)CC2)c2cccnc12	none
Cc1ccccc1C(=O)NCC(=O)NNC(=S)NC(=O)c1ccccc1	ALR inh 97.9
CCOC(=O)CSC1=C(C#N)C(=O)NC2(CCCCC2)S1	ALR inh 98
Cc1ccc(C2Cc3cc(O)c(O)cc3CN2)cc1 (stereo not given)	ALR inh 98.6
COc1cc2c(cc1OC)C(c1ccc3c(c1)OCO3)C1=C(CC(C)(C)CC1=O)N2 (stereo not given)	ALR inh 98
COc1cc(/C=N/NC(=O)c2ccccc2)ccc1O	ALR inh 99.8
COCCNC(=O)CN1N=C(c2ccc(C)cc2)CCC1=O	none
Cc1ccccc1NC(=O)c1ccc2c(c1)N(C)CCS2	ALR inh 98
CCOc1ccc(NC(=S)N(CCN2CCOCC2)Cc2cc3cc4c(cc3[nH]c2=O)OCCO4)cc1	none
COc1ccccc1-n1c(-c2cccnc2)n[nH]c1=S	none
COc1cc([N+](=O)[O-])ccc1NC(=S)NNC(=O)c1ccc2c(c1)OCO2	CHT block -5.68, ALR inh 97.6
CCN(CC)c1ccc(/C=C2\C(=N)N3N=C(CC(=O)N4CCOCC4)SC3=NC2=O)cc1	ALR inh 97.9
CCOc1ccc(NC(=O)CN(C)C(=O)C2CC(=O)N(Cc3ccco3)C2)cc1OCC (stereo not given)	none (no result: AI-2 QS modul, CHT block, CHT PAM)
CN1CCN(Cc2c(O)ccc3cc(Br)ccc23)CC1	ALR inh 78.2
Cc1oc(-c2ccc(Cl)cc2)nc1CS(=O)CC(=O)NCc1cccs1 (stereo not given)	ALR inh 99
CC(C)c1ccc(C2/C(=C(/O)c3ccc(F)cc3)C(=O)C(=O)N2CCCN2CCOCC2)cc1 (stereo not given)	none
COc1ccccc1N1CCN(C(=O)c2cccc(S(=O)(=O)NCc3cccnc3)c2)CC1	none (no result: AI-2 QS modul, CHT block, CHT PAM)
Cc1cccc(NC(=O)CSCC(=O)Nc2cccc3ncccc23)c1	ALR inh 99
NS(=O)(=O)c1ccc(CCNC(=O)c2ccccc2Cc2ccccc2)cc1	none
O=C(CSCc1ccccc1)Nc1ccc(S(=O)(=O)Nc2ncccn2)cc1	ALR inh 98
COc1ccc(-c2nc(CN3CCC(C(=O)N4CCOCC4)CC3)c(C)o2)cc1OC	none
Cc1ccc(S(=O)(=O)N2CCC(C(=O)NC3CCCC3)CC2)cc1Cl	none (no result: ALR inh)
O=C(NCCN1CCCCC1)c1ccc(F)cc1Cl	none
O=C(CSc1nnc(Nc2ccccc2F)s1)NC1CC1	none (no result: AI-2 QS modul, CHT block, CHT PAM)
Cc1sc(N)nc1-c1c(C)n(C)c2ccccc12	ALR inh 99 (no result: PREPL inh)
COc1ccc(CNc2ncc(-c3ccccc3)n2C)c(OC)c1OC	none
CCCCCCN1C2=NCCN2c2ccccc21	none
Cc1oc(-c2ccc(Cl)cc2)nc1CN1CCC(C(=O)NCc2ccco2)CC1	none
Cc1nnc(SCc2cnc(-c3ccccc3)o2)[nH]c1=O	ALR inh 98.6
C=CCn1c(C)csc1=Nc1ccccc1C	ALR inh 99
Cc1ccc(-c2nc(SCC(=O)N(C)C3CCS(=O)(=O)C3)[nH]c2-c2ccc(C)cc2)cc1 (stereo not given)	ALR inh 98
Cc1sc2c(c1C)c(=O)nc1n2Cc2ccccc2-1	none (no result: CHT block, CHT PAM, ALR inh, PREPL inh)
COc1ccccc1NC(=S)NNC(=O)c1ccc(O)cc1	ALR inh 99.3
O=C(Oc1ccccc1C(=O)Nc1ccccc1)c1ccc(Br)c([N+](=O)[O-])c1	ALR inh 97
Cc1nonc1C(=O)N1CCCC(Nc2ccc(C(C)C)cc2)C1 (stereo not given)	none
CC(C(=O)Nc1ccc(Cl)cc1)N1C(=O)NC2(CCCC2)C1=O (stereo not given)	none
COCCNC(=S)N(CCc1c(C)[nH]c2ccc(F)cc12)Cc1cccnc1	none

Compound activity deposited in PubChem BioAssay by several laboratories.
